# Shiga toxin inh = Shiga toxin inhibition; Vero cells, Shiga toxin protein synthesis inhibition reporter; inhibition, % at 38.7 µM; hit rate 9.2% among 290,000; AID 2315; in the data active = inhibition mostly above about 28%, no sharp cut-off; inactive = mostly below about 43%
# Pf growth 96h = P. falciparum growth inhibition at 96 hours; P. falciparum luciferase reporter growth, 96 h; Potency, µM (top dose mostly 28.7 µM), actives largely listed as inhibitors; hit rate 6.9% among 320,000; AID 504834
#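 Cell-based qHTS: luciferase-tagged P. falciparum in erythrocytes (2% hematocrit, 0.05% parasitemia final) incubated with compounds for 96 hours, 37 C, 5% CO2; luciferase detection reagent then added and luminescence measured.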
# Pf growth 48h = P. falciparum growth inhibition at 48 hours (one generation); hit rate 5.9% among 310,000; P. falciparum luciferase growth in erythrocytes, 48 h; AID 504832; Potency, µM (top dose mostly 28.7 µM), actives largely listed as inhibitors
#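 Here the parasites carry a stable luciferase gene and grow inside erythrocytes in Albumax-based RPMI medium with compound for one erythrocytic cycle. Activity is scored as loss of luminescent signal.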
# LmPK inh = blocks Leishmania mexicana pyruvate kinase activity | AID 1721 | purified LmPK, Kinase-Glo ATP luminescence, 1 h | hit rate 0.37% among 290,000 | Potency, µM (highest dose often 57.5 µM), usual class: inhibitors | Q27686
# Target sequence (Q27686 whole entry, looked up): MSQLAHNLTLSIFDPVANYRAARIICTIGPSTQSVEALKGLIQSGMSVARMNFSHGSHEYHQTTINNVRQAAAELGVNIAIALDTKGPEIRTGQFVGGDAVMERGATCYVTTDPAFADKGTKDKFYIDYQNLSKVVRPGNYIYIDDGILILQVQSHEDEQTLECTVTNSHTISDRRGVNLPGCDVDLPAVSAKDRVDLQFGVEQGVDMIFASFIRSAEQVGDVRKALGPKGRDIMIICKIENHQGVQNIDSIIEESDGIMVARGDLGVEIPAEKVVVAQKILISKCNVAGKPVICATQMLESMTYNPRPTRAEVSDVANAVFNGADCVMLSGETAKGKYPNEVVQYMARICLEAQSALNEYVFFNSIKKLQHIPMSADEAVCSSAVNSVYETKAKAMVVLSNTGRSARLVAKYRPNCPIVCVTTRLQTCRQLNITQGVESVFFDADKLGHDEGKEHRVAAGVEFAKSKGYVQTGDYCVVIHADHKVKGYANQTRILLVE
#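 Purified LmPK (0.1 nM) converted ADP (0.1 mM) to ATP with PEP (0.5 mM) in imidazole buffer pH 7.2 with KCl and MgCl2, 1 h at room temperature. ATP was read by Kinase-Glo luminescence; data normalized to uninhibited and no-enzyme controls.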
# CHX counter = affects cycloheximide protein synthesis inhibition readout, counter-screen. AID 2314. cell reporter, cycloheximide protein synthesis inhibition counterscreen. hit rate 12% among 300,000. max response, %; in the data active = max response mostly above about 13%, no sharp cut-off; inactive = mostly below about 14%; note: read at 38.3 µM for the half of the compounds with a filed dose
# A number is an active result; i = inactive; ? = inconclusive; nt = no result shown; ! = not confirmed by another sample; [ ] = dose if it differs, or a comment. Shown are actives, neighbours in structure and some others; about 22% of the full set was active somewhere. Unless noted, calls come from the whole dose curve; as a rule, active = well fitted inhibition curve with a large enough effect; inconclusive = small, poorly fitted or top-dose-only effect, or another doubt; inactive = no such curve, though single readings can be large or run the other way.
SMILES,Shiga toxin inh,Pf growth 96h,Pf growth 48h,LmPK inh,CHX counter
OCC[C@H]1C[C@@H](O)[C@H](O)[C@]2(Cc3ccccc3CCO2)O1,nt,i,i,nt,nt
O=C(Nc1ccc(-c2nc3ccccc3[nH]2)cc1)c1cccc(N2C(=O)CCC2=O)c1,i,i,i,i,i
Cc1ccc(-n2cnc3cc(NCc4cccs4)ccc32)cc1,100,?,nt,i,53
COC(=O)c1ccc(/C=N/NC(=O)c2ccccc2Cl)cc1,47.1,i,i,i,41.5
Cc1ccc(S(=O)(=O)Nc2nc(C)c(C(=O)NN)s2)cc1,54.0,i,i,i,19.7
COc1ccc(C(=O)Nc2ccccc2C(=O)NCC2CCCO2)cc1 (stereo not drawn),i,i,i,i,i
CC(C)CN(C(=O)COC(=O)Cc1ccc(Cl)cc1)c1c(N)n(Cc2ccccc2)c(=O)[nH]c1=O,nt,i,?,nt,nt
O=C(CCN1CCCC1=O)NC1CCCc2c1cnn2-c1ccccc1F (stereo not drawn),i,?,i,i,i
Cc1ccc(C)c(S(=O)(=O)N2CCC(c3nc4c(nnn4Cc4ccc(F)cc4)c(=O)[nH]3)CC2)c1,i,i,?,i,i
O=C(NCCCc1ccccc1)c1ccc(CS(=O)Cc2ccc(Cl)cc2)o1 (stereo not drawn),i,?,i,i,i
CCCCC(=O)OCc1c(-c2cccc(OC)c2)ncc2ccccc12,nt,?,i,nt,nt
CCOC(=O)C1C(=O)C=C(Nc2ccccc2F)CC1c1ccccc1 (stereo not drawn),54,i,i,i,46
COc1ccc(CCNC(=O)CC(c2ccccc2)c2cccc(C)c2O)cc1OC (stereo not drawn),i,i,?,i,i
COc1cc(/C=C(\C#N)C(=O)NCC2CCCO2)cc(OC)c1OC (stereo not drawn),i,i,i,i,i
Cc1nn(CC(=O)N2CCN(C)CC2)c(=O)c2c1sc1ccccc12,i,?,i,i,i
Cc1ccc(-c2nc(Nc3ccc(O)cc3)c3ccccc3n2)cc1,i,i,nt,i,14
C=CCn1c(SCC(=O)c2cc(C)n(Cc3cccs3)c2C)nnc1-c1ccncc1,i,i,i,i,i
O=[N+]([O-])c1cccc(NC(=S)N2CCN(c3ccccn3)CC2)c1,i,?,i,i,i
O=C1c2ccsc2SCCN1Cc1c(Cl)cccc1Cl,i,6.57µM,nt,i,i
COc1ccccc1OCC(O)CO (stereo not drawn),i,i,i,i,i
O=C(NNC(=O)c1ccccc1F)c1ccc2[nH]c(=O)c(=O)[nH]c2c1,41.3,i,?,i,34.0
CCOC(=O)C1(Cc2ccccc2)CCCN(Cc2ccc(OCCO)cc2)C1 (stereo not drawn),i,i,?,i,i
CN(CC(=O)Nc1cccc(S(=O)(=O)N(C)C)c1)Cc1ccccc1,i,i,i,i,23.4
C/C(=N\Nc1ccc([N+](=O)[O-])cc1)c1ccc(N)cc1,68,i,?,i,34
COC(=O)C1C(=O)C=C(Nc2ccc(F)cc2)CC1c1ccc(OC)cc1 (stereo not drawn),i,i,i,i,25
SMILES,Shiga toxin inh,Pf growth 96h,Pf growth 48h,LmPK inh,CHX counter
CN(CC(=O)Nc1ccc(Br)cc1)Cc1ccccc1,i,i,i,i,19.0
CN1CCN(c2nnc(-c3ccc(F)cc3)c3ccccc23)CC1,i,i,?,i,i
C=CCN1CCc2nc(N)sc2CC1,i,6.75µM!,i,i,i
Cc1ccc(C)c(S(=O)(=O)Nc2nc(C)c(C(=O)Nc3ccccc3)s2)c1,i,0.657µM,?,i,i
Cn1cnnc1SCC(=O)c1ccc2c(c1)OCCO2,49,i,nt,i,i
CCCOC(=O)c1ccc(-c2ccc(C=O)o2)cc1,139.3,?,i,i,43.5
C[C@@H]1C(=O)N(S(=O)(=O)c2ccc([N+](=O)[O-])cc2)[C@H]1c1ccc(F)cc1,i,nt,nt,nt,i
O=C(CCC1CCCC1)Nc1cc(Cl)ccc1N1CCOCC1,nt,8.28µM,?,nt,nt
CCN(CC)C(=O)Oc1ccc2ccccc2c1Cl,80.0,?,i,i,43.1
O=C(COc1ccccc1)Nc1ccc2c(c1)nc1n2CCOC1,134,i[5.75 µM],i,i,i
O=C(CSc1nc2ncccc2[nH]1)NC1CCCC1,i,?,i,i,i
C=CCn1c(SCc2c(C)noc2C)nc2sc3c(c2c1=O)CCCC3,i,2.1µM,13µM,i,i
Cc1nc2cc(NS(=O)(=O)c3ccccc3F)ccc2s1,i,i,i,i,i
CC(C)(C)c1cc[n+](C2=C([O-])c3ccccc3C(=O)/C2=N\S(=O)(=O)c2ccccc2)cc1,95,4.1µM,3.7µM,i,58
COC(=O)c1ccc(OCCCCN(C)Cc2ccccc2)cc1,nt,i,i,i,i
COc1ccc(-n2c(C)nc3sc4c(c3c2=O)CCC4)cc1,i,4.65µM,i,i,i
Cc1ccc(-c2nc(Nc3ccc(N4CCOCC4)cc3)c3ccccc3n2)cc1,52,?,13µM,i,i
Cc1c(C(=O)N/N=C/c2cccnc2)nnn1-c1nonc1N,i,i,i,i,i
COc1cccc(-c2cc(C(=O)O)no2)c1,i,i,nt,i,i
COc1cccc(CN2CCN(C(=O)CCc3nnc(C4CCCCC4)o3)CC2=O)c1,i,?,?,i,i
O=C(O)c1cc(-c2ccc(/C=C3/SC(=S)N(Cc4ccccc4)C3=O)o2)ccc1Cl,62.7,i,i,i,28.8
O=C(CCc1nnc(-c2ccc3c(c2)OCO3)o1)N(Cc1ccncc1)CC1CCCO1 (stereo not drawn),i,i,?,i,i
Cc1ccccc1C(=O)Nc1c(C(=O)N(CCN(C)C)Cc2ccco2)oc2ccccc12,i,i,?,i,i
CCN(CC(=O)NC(C)(C)C)Cc1nc2c(Br)cc(Br)cc2c(=O)[nH]1,i,9.3µM,12µM,i,i
Cc1ccc(C)c(OC(=O)c2cncc(Br)c2)c1,i,i,i,i,i
SMILES,Shiga toxin inh,Pf growth 96h,Pf growth 48h,LmPK inh,CHX counter
COc1cccc(CNC(=O)CCc2nnc(C3CCCCC3)o2)c1,i,i,i,i,i
CCOC(=O)N1CCN(C(=O)c2nc3ccccc3s2)CC1,72.5,?,i,i,33.8
Cc1ccc(C(=O)CCC(=O)Nc2ccccc2F)cc1,i,i,i,i,32.5
O=C(O)[C@H]1CN(C/C=C/P(=O)(O)O)CCN1,nt,i,i,nt,nt
CCCn1c(NCc2cccs2)nc2ccccc21,i,?,i,i,i
Cc1ccc(-n2ncc3c2CCCC3NC(=O)CCCN2CCCC2=O)cc1C (stereo not drawn),i,4.7µM,?,i,i
CCNC(=S)NNC(=O)c1cc(-c2ccc(OCC)cc2)nc2ccccc12,i,i,?,i,i
CC1(C)Cc2c(sc(NC(=O)C(=O)N3CCOCC3)c2C(N)=O)CO1,i,?,i,i,i
O=C(NC1CCCc2c1cnn2-c1ccc(F)cc1F)c1ccccc1N1CCOCC1 (stereo not drawn),i,4.1µM,?,i,i
O=C(COC(=O)Cn1cnc2ccccc21)Nc1cc2c(cc1Cl)C(=O)c1ccccc1C2=O,50,i,i,i,37
Cn1c(=O)oc2cc(S(=O)(=O)Nc3cccc4c3CCCC4)ccc21,i,?,i,i,i
Cc1cccc(NC(=O)CN2C(=O)NC3(CCCC3)C2=O)n1,nt,i,i,nt,nt
CCOc1ccc(-c2cccc(NC(=O)COc3ccc(Cl)cc3)c2)nn1,i,?,i,i,i

# Screening data deposited in PubChem BioAssay by National Center for Advancing Translational Sciences (NCATS).
